Screening data: PubChem, National Center for Advancing Translational Sciences (NCATS)
IMPase inh = cell-permeable inhibitors of inositol monophosphatase (IMPase); 120,000 tested, under 10 active; P97697; CHO-M1 cells, IP1 accumulation, HTRF TR-FRET ratio; inhibition (IP1 accumulation), % at 46.1 µM; active = well fitted curve in the direction sought with a large enough effect in the signal ratio, not every such curve was filed as active; inconclusive = small, poorly fitted or top-dose-only effect, or a change in a side signal; inactive = no such curve, though single readings can be large or run the other way; the % refers to the signal ratio;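 note: cells stimulated with carbachol in lithium chloride buffer; higher means more IMPase inhibition seen as more IP1 and lower FRET ratio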
Target sequence (P97697 whole entry, looked up): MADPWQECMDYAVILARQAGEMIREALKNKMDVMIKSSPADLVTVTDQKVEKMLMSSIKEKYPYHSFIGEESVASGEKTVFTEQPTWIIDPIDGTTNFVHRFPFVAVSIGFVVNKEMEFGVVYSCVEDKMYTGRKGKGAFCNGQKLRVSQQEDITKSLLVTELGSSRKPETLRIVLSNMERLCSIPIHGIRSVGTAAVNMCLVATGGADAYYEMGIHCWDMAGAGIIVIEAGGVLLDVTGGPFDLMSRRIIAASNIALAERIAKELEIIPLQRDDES
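Measured: the HTRF emission ratio (665/620 nm) plus the 620 nm donor channel, each fitted to the Hill equation to give AC50. Cells were CHO-M1 given compounds up to 46 uM and a 30 min carbachol stimulation at 37C.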
HPGD block = inhibitors of human 15-hydroxyprostaglandin dehydrogenase (HPGD) | P15428 | purified HPGD, NADH fluorescence kinetic, PGE2 substrate | Potency, µM, usual class: inhibitors | 4.3% of 150,000 active | AID 894
Target sequence (P15428 whole entry, looked up): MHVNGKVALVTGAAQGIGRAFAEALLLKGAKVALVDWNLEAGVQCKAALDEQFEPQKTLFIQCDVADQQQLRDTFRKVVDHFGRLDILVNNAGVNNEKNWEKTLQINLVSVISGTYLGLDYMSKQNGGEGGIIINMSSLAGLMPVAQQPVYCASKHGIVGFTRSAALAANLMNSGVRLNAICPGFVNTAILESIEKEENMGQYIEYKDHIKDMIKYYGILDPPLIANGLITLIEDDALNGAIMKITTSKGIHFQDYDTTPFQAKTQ
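NADH formation kinetics: reaction with 30 uM PGE2 and 1 mM NAD+ (final), 20 nM enzyme, Tris-HCl pH 8 with Tween 20, after 15 min compound preincubation at room temperature. Fluorescence change, last versus first of five reads.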
ALDH1A1 block = blocks purified human ALDH1A1 activity; 7.3% of 220,000 active; Purified ALDH1A1, NADH fluorescence, propionaldehyde substrate; P00352; Potency, µM (titrated, usually from 75.3 µM), usual class: inhibitors
Each line names hits and unclear results; the compound was inactive in the other large screens. Sampled rows, rich in hits. Any-hit rate of the full collection: about 9%. Unless noted, calls come from the whole dose curve; as a rule, active = well fitted inhibition curve with a large enough effect (not every such curve was filed as active); inconclusive = small, poorly fitted or top-dose-only effect, or another doubt; inactive = no such curve, though single readings can be large or run the other way.

CN(C)CN1C(=O)S/C(=C2/C(=O)N(CN(C)C)c3ccccc32)C1=O	none (no result: IMPase inh)
O=C(O)COc1ccccc1/C=N/NC(=O)c1cc2ccccc2cc1O	none (no result: IMPase inh, HPGD block)
O=C(Nc1cccc(C(F)(F)F)c1)C(=O)N1CCCCC1	none (no result: IMPase inh, HPGD block)
COc1ccc(OCCC(=O)NCCN2CCOCC2)cc1	none (no result: IMPase inh, HPGD block)
CN(C)c1ccc(Nc2nc(N)c([N+](=O)[O-])c(N3CCOCC3)n2)cc1	none (no result: IMPase inh)
CC(C)NS(=O)(=O)c1ccc(NC(=S)NC(=O)c2cccc([N+](=O)[O-])c2)cc1	HPGD block inconclusive, ALDH1A1 block 8.91µM (no result: IMPase inh)
CCC/C=C(\CCC)C(NC(=O)c1ccc(C(F)(F)F)cc1)c1ccccc1 (stereo not given)	none (no result: IMPase inh)
CCOC(=O)C1(CC2CCCCO2)CCN(S(=O)(=O)c2ccc(C)s2)CC1 (stereo not given)	ALDH1A1 block 20µM (no result: IMPase inh, HPGD block)
O=C(CSc1nc(O)cc(=O)[nH]1)N1CCCc2ccccc21	HPGD block 18µM, ALDH1A1 block 22µM
CC(=O)NC(CC(=O)NC12CC3CC(CC(C3)C1)C2)c1ccccc1 (stereo not given)	none (no result: IMPase inh)
CC(=O)c1cc(F)ccc1OCC(=O)N1CCN(c2ccc(F)cc2)CC1	ALDH1A1 block 25µM (no result: IMPase inh, HPGD block)
O=C(CSc1nnc(-c2ccco2)c(-c2ccco2)n1)Nc1ccccc1	HPGD block 25µM, ALDH1A1 block 2µM
O=C(Nc1ccc(Nc2ccc3c(c2)C(=O)c2ccccc2C3=O)c2c1C(=O)c1ccccc1C2=O)c1ccccc1	none (no result: IMPase inh)
Cn1c(=O)c2c(nc(-n3ccnc3)n2C)n(C)c1=O	none
COc1ccc(CNC(=O)C(c2ccco2)N(C(=O)Cc2cccs2)c2cccnc2)cc1 (stereo not given)	none (no result: IMPase inh, HPGD block)
CCOC(=O)N1CCN(C(=O)c2ccc3c(=O)n(CCC4=CCCCC4)c(=O)[nH]c3c2)CC1	ALDH1A1 block 6.3µM
N#Cc1ccc(OCC(=O)N/N=C/C2CC=CCC2)cc1 (stereo not given)	none (no result: IMPase inh, HPGD block)
Cc1ccc(S(=O)(=O)C2(C(=O)N3CCCCC3C)CC2)cc1 (stereo not given)	ALDH1A1 block inconclusive
O=C(CN1CCCCC1)Nc1ccc(S(=O)(=O)N2CCCCCC2)cc1	none
O=C(Oc1ccc(C(=S)N2CCC(O)CC2)cc1)c1ccc(Cl)cc1	none (no result: IMPase inh, HPGD block)
CC(=O)Nc1ccc(NC(=O)C(C)N2CCN(S(=O)(=O)c3ccc(C)cc3)CC2)cc1 (stereo not given)	none (no result: IMPase inh, HPGD block)
C/C(=N/NC(=O)c1ccoc1C)C12CC3CC(CC(C3)C1)C2	none
C=CC(=O)N=c1sc2ccccc2n1-c1ccccc1	ALDH1A1 block 0.22µM (no result: IMPase inh, HPGD block)
Cn1c(=O)c2c(nc(CN3CCN(C(=O)c4ccco4)CC3)n2CCCc2ccccc2)n(C)c1=O	ALDH1A1 block 1.26µM
Cc1ccccc1N1C(=O)CC(N2CCC(C(N)=O)CC2)C1=O (stereo not given)	ALDH1A1 block inconclusive
Cc1cc(NC(=O)c2cccc(S(=O)(=O)N3CCCC3)c2)no1	ALDH1A1 block 35µM
CNC(=S)NNc1nc(C)cc(C)n1	none (no result: IMPase inh, HPGD block)
CCC(=O)NC(=S)NNC(=O)COc1ccc(Br)cc1	ALDH1A1 block 23.8µM (no result: IMPase inh, HPGD block)
CC(=C/c1ccccc1)/C=N/n1c(-c2ccco2)n[nH]c1=S	HPGD block 5µM, ALDH1A1 block inconclusive
CN(C)C(=O)COC(=O)c1ccccc1Nc1ccc(SC(F)F)cc1	HPGD block inconclusive, ALDH1A1 block inconclusive
O=C(CNC(=O)c1ccc(Oc2ccccc2)cc1)OC1CCCCC1=O (stereo not given)	ALDH1A1 block 22µM
CC(/C=C/C(=O)c1ccc(C)cc1)=C\c1ccccc1	none
O=C(Nc1ccccc1)OCc1cncs1	none (no result: IMPase inh, HPGD block)
CC(=O)N(Cc1cc2cc(C)c(C)cc2n2nnnc12)CC1COCCO1 (stereo not given)	none
CC1SC(c2ccc(F)cc2)NC1=O (stereo not given)	none (no result: IMPase inh, HPGD block)
CCc1nnc(NS(=O)(=O)c2ccc(NS(=O)(=O)c3ccc(NC(C)=O)cc3)cc2)s1	none
Cc1c(C(=O)O)sc2nc(CSc3nnc(-c4ccc(F)cc4)n3C)[nH]c(=O)c12	ALDH1A1 block 19µM (no result: IMPase inh, HPGD block)
CC1=C(n2nnc([N+](=O)[O-])n2)C(c2cccnc2)C(C#N)=C(N)O1 (stereo not given)	ALDH1A1 block 1.12µM (no result: IMPase inh)
CC(N)=NCCCC[C@@H](N)C(=O)O	none (no result: IMPase inh)
Cc1cccc(C)c1-n1c(C)cc(/C=C2\NC(=O)NC2=O)c1C	HPGD block inconclusive, ALDH1A1 block 16µM
Cc1[nH]n(-c2ccc(Br)cc2)c(=O)c1C=Nc1ccc(S(=O)(=O)Nc2nccs2)cc1	HPGD block 14µM
CCOc1cccc(C(=O)NC(=S)Nc2ccccc2)c1	ALDH1A1 block 18µM (no result: IMPase inh)
CN(CC(=O)N1CC(=O)N(CCc2ccccc2)C(=O)C1)S(=O)(=O)c1cccc2nsnc12	ALDH1A1 block inconclusive
Cc1ccc(-c2noc(CCC(=O)NCCN3CCOCC3)n2)cc1	none
CCSC(C)CC1C/C(=N/O)c2c(CC)noc2C1 (stereo not given)	HPGD block inconclusive
Cc1ccc(C(=O)NC(=S)N2CCN(c3ccc([N+](=O)[O-])cc3)CC2)cc1	ALDH1A1 block inconclusive (no result: IMPase inh)
O=C(NC1CCCC1)C1CCN(C(=O)c2ccc(-c3ccccc3)cc2)CC1	none (no result: IMPase inh, HPGD block)
